This is an account of results in PubChem BioAssay (Tox21).

Records with an inconclusive call do not appear. Calls of active or inactive are those of the source. Calls follow the shape of the full dose curve.
% is scaled to controls: 0 for no effect and ±100 for the full control effect.

The assay in a line: cAMP Responsive Elements (CRE) small molecule agonists, cell-based qHTS assay (AID 1963590). Particulars: CRE-bla HEK293T, beta-lactamase FRET ratio, 3 h; series mostly up to 92.4 µM; activation: at the top concentration. The text has this: U.S. Tox21 Program National Center for Advancing Translational Sciences [NCATS] Division of Preclinical Innovation [DPI] U.S. Environmental Protection Agency [EPA] National Institutes of Environmental Health Sciences [NIEHS] National Toxicology Program [NTP] U.S. Food and Drug Administration [FDA] Tox21 Assay Overview: CREB (cyclic-AMP Responsive Element Binding Protein) is a cellular transcription factor. It binds to certain DNA sequences called cAMP Responsive Elements (CRE) and regulates the transcription of the genes. […] This cell line can be used to find agonists/antagonists of the cyclic AMP signaling pathway. The activation of the report gene under culture conditions can be detected by fluorescence intensity. This cell line has been used to screen the Tox21 10K compound library to identify agonists that induce oxidative stress.
Tox21 Assay Protocol Summary: CRE-bla Hek 293T cells were suspended in assay medium (DMEM containing 10% dialyzed FBS, 0.1 mM NEAA, 1 mM sodium pyruvate and 25 mM HEPES) and dispensed at 2,000 cells/5 uL /well into 1536-well black wall/clear bottom plates using a Multidrop Combi (ThermoFisher Scientific, Waltham, MA) dispenser. After the assay plates were incubated at 37 C/5% CO2 for 18 hrs, 23 nL of compounds dissolved in DMSO, positive controls or DMSO only was transferred to the assay plate by a pintool workstation (Kalypsys, San Diego, CA). After the plates were incubated at 37 C/5% CO2 for 3 hrs, 1 uL of LiveBLAzer B/G FRET substrate (Invitrogen, Carlsbad, CA) was added to each well using Bioraptr Flying Reagent Dispenser (FRD, Aurora Discovery, San Diego, CA). The plates were incubated at room temperature for 2 h.
A general note: qHTS replaces the single test concentration by a dilution series.
For `COS(=O)(=O)O`, the “activation” value is -0.191% (inactive).
Same read-out and setting: with `CNCCS(=O)(=O)O` the figure was -2.02% (inactive); with `CCCCCCCCC(=O)OCC`, -0.165% (inactive).
`OCC(CO)N[C@H]1C[C@](O)(CO)[C@@H](O)[C@H](O)[C@H]1O`: the “activation” value is -1.26% [at 42.5 µM] (inactive).
Same read-out and setting: the result for `CCN(CC)CCN` reads 0.0324% [at 42.5 µM] (inactive).
For the molecule `CC(C)(C)c1nnc(NS(=O)(=O)c2ccc(N)cc2)s1`, the “activation” value is -0.492% [at 42.5 µM] (inactive).
Same read-out and setting: the result for `Cc1ccccc1C(=O)N1CC/C(=N\OS(=O)(=O)O)c2ccc(Cl)cc21` reads -2.82% [at 42.5 µM] (inactive); that for `OCCOc1ccc(OCCO)cc1`, 0.313% (inactive).
On the same count and under the same terms, the result for `O=C(O)c1ccc(OCCCOc2ccc(C(=O)O)cc2)cc1` reads -0.411% [at 42.5 µM] (inactive); that for `CC(C)CCCC(C)CCO` (stereo not given), 0.0653% (inactive).
For `CC1=CCC(C(C)(C)O)CC1` (stereo not given), the Potency result is “inactive”.
In the case of `O=C(CCNNC(=O)c1ccncc1)NCc1ccccc1`, the “activation” value was 0.103% [at 42.5 µM] (inactive).
Regarding `CNCCCC12CCC(c3ccccc31)c1ccccc12`, the “activation” value is 3.74% [at 42.5 µM] (inactive).
For `CO[Si](CCCNCCNCCN)(OC)OC`, the “activation” value is 0.365% (inactive).
The same measure, in the same setting: the result for `[Cl][Nd]([Cl])[Cl]` reads 1.59% (inactive).
As for `CC1CCC(C(C)C)C(O)C1` (stereo not given), the Potency entry was “inactive”.
Same read-out and setting: the result for `O=C(/C=C/c1ccccc1)OCc1ccccc1` reads “inactive”.
`COc1cccc(OC)c1`: the “activation” value is -0.442% (inactive).
`C=C1C[C@]23C[C@@]1(O)CC[C@H]2[C@@]12C=C[C@H](O)[C@@](C)(C(=O)O1)[C@H]2[C@@H]3C(=O)O`: the Potency entry is “inactive”.
With `C=C(C)C(=O)OCCCCCCCC(C)C`, the “activation” value is 0.123% (inactive).
The same measure, in the same setting: the result for `C1=C\CC/C=C\CC/C=C\CC/1` reads -0.0653% (inactive); that for `OCC1(CO)COCOC1`, -0.932% (inactive).
On the same count and under the same terms, with `CC#N` the figure was 8.4% (inactive).
Regarding `C=C(C)C(=O)OCCCCCCOC(=O)C(=C)C`, the “activation” value is -0.189% (inactive).
On the same count and under the same terms, the result for `COc1cccc(Br)c1` reads 0.121% (inactive).
`NC(=O)NNC(N)=O`: the “activation” value was -1.18% (inactive).
On the same count and under the same terms, with `C=C(C)C(=O)NCCC[N+](C)(C)C` the figure was 0.224% (inactive); with `CC(=O)C(C)O` (stereo not given), -1.25% (inactive).
On the same count and under the same terms, with `C=CC(C)CCC=C(C)C` (stereo not given) the figure was -0.289% (inactive).
In the case of `COS(C)(=O)=O`, the Potency result was “inactive”.
Turning to `CC(CCO)CCc1ccccc1` (stereo not given), the “activation” value is 0.596% (inactive).
Turning to `CN=C(NC#N)NCCSCc1nc[nH]c1C`, the Potency entry is “inactive”.
On the same count and under the same terms, with `Cc1cc(O)cc(C)c1Cl` the entry was “inactive”.
With `CC1(C)CO[C@@H](CC(=O)O)CN1`, the “activation” value was -0.313% [at 42.5 µM] (inactive).
The same measure, in the same setting: with `CC(=O)OC/C=C/c1ccccc1` the figure was -0.387% (inactive).
As to `c1ccc(SCCSc2ccccc2)cc1`, the “activation” value is 2.83% (inactive).
Same read-out and setting: the result for `Cc1cncc(C)c1` reads -0.621% (inactive).
For the molecule `CC(C)(c1cc(Br)c(O)c(Br)c1)c1cc(Br)c(O)c(Br)c1`, the “activation” value is 17.9% (inactive).
Turning to `C=CC(=O)O[C@H]1C[C@@H]2CC[C@@]1(C)C2(C)C`, the “activation” value was 0.437% (inactive).
For the molecule `Nc1nc(N)nc(-c2ccccc2)n1`, the Potency result is “inactive”.
